Source: PubChem BioAssay (NCATS)
Active and inactive are the calls of the source. Unless noted, calls follow the shape of the dose curve; as a rule, active = well fitted inhibition curve with a large enough effect; inconclusive = small, poorly fitted or top-dose-only effect; inactive = no such curve, though single readings can be large or run the other way.

These compounds were tested against Pyruvate kinase (Leishmania mexicana) (UniProt Q27686) (assay: qHTS Validation Assay for Inhibitors of Leishmania Mexicana Pyruvate Kinase (AID 945;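 also: 0% = DMSO only neutral control wells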)). Details: purified L. mexicana pyruvate kinase, enzyme activity, E451W mutant enzyme; series mostly up to 57.5 µM; activity change, negative = inhibition: at the top concentration.
Pyruvate kinase (Leishmania mexicana), sequence (Q27686 2-499 E452W): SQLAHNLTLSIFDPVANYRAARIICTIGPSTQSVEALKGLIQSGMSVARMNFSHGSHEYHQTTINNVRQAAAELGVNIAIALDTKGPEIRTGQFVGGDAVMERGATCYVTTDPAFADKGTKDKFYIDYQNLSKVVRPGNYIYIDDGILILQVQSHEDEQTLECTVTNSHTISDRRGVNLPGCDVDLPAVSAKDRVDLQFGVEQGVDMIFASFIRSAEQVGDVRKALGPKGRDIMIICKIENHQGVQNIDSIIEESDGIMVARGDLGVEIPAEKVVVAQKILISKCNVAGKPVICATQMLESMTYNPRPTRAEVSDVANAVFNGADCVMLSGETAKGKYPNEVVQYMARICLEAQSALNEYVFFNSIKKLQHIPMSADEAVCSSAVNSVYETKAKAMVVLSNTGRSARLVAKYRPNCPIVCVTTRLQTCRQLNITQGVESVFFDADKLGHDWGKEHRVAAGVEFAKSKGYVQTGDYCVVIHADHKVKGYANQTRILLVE
Method in brief: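 Mutant LmPYK (E451W), 0.2 nM, plus 0.5 mM PEP and 0.1 mM ADP in 50 mM imidazole pH 7.2 containing 0.01% Tween 20 and 0.05% BSA. Incubated 1 h at room temperature; luminescence via PKLight, normalized to DMSO.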

SMILES | activity change, negative = inhibition | Potency
N[C@H](CCCP(=O)(O)O)C(=O)O | 8.31% (inactive) | –
N#C/C(=C\c1ccc(O)c(O)c1)C(=O)NCc1ccccc1 | 11.9% (inactive) | –
COC1=C(OC)C(=O)c2ccccc2C1=O | -2.87% (inactive) | –
Ic1ccc(N2CCN(Cc3c[nH]c4ncccc34)CC2)cc1 | 4.35% (inactive) | –
O=S(=O)(c1cccc2c(I)cccc12)N1CCCNCC1 | -2.86% (inactive) | –
CCCCN1CCC(n2c(=O)[nH]c3ccccc32)CC1 | 2.05% (inactive) | –
NCCCCCCCCCCN | -2.14% (inactive) | –
NCCSSCCN | 8.58% (inactive) | –
COc1cc(OC)c(/C=C2/C(=O)Nc3ccccc32)c(OC)c1 | 3.03% (inactive) | –
O=c1[nH]c2cc(Cl)c(Cl)cc2[nH]c1=O | 5.48% (inactive) | –
CN1CCc2ccccc2Cc2[nH]c3ccccc3c2CC1 | 3.86% (inactive) | –
NCCNC(=O)c1ncsc1-c1cccc(F)c1 | -13.9% (inactive) | –
Fc1ccc(C(OCCCc2cnc[nH]2)c2ccc(F)cc2)cc1 | 6.94% (inactive) | –
N=C(N)SCCc1ccc(CCSC(=N)N)cc1 | 8.81% (inactive) | –
O=C(O)CC[C@@H](C(=O)O)N1C(=O)c2ccccc2C1=O | -17.8% (inactive) | –
N#C/C(=C\c1c[nH]c2ccccc12)C(=O)c1ccc(O)c(O)c1 | 0.397% (inactive) | –

SMILES | activity change, negative = inhibition | Potency
C[N+](C)(CCCCCC[N+](C)(C)CCCN1C(=O)c2cccc3cccc(c23)C1=O)CCCN1C(=O)c2cccc3cccc(c23)C1=O | 2.29% (inactive) | –
O=c1[nH]c2ccccc2n1CCCN1CCN(C(c2ccccc2)c2ccccc2)CC1 | -14.8% (inactive) | –
Oc1ccccc1O | 14% (inactive) | –
CC(C)NC[C@H](O)COc1cccc2[nH]ccc12 | 3.19% (inactive) | –
O=c1[nH]c2cc(C(F)(F)F)ccc2n1-c1cc(C(F)(F)F)ccc1O | 5.68% (inactive) | –
CCCCCCCC/C=C\CCCCCCCC(=O)NCCO | 23.3% (inactive) | –
NCCCS(=O)(=O)O | 6.11% (inactive) | –
COC(=O)c1c(C)[nH]c(C)c1C(=O)c1ccccc1Cc1ccccc1 | -5.41% (inactive) | –
CC(C)Cc1ccc([C@H](C)C(=O)O)cc1 | 4.46% (inactive) | –
CNCC[C@H](Oc1ccc(C(F)(F)F)cc1)c1ccccc1 | – | inactive
O=C(O)c1cc([N+](=O)[O-])ccc1NCCCc1ccccc1 | 16.2% (inactive) | –
O=C1NC(O)=NC1(c1ccccc1)c1ccccc1 | 7.62% (inactive) | –
NCCCCC(=O)O | -5.98% (inactive) | –
COc1cc2c(CCNC(C)=O)c[nH]c2cc1Cl | -7.43% (inactive) | –
N[C@@H](CC(=O)O)C(=O)O | 5.25% (inactive) | –
O=c1[nH]c2cc([N+](=O)[O-])c([N+](=O)[O-])cc2[nH]c1=O | 7.69% (inactive) | –

The compounds below were run against Pyruvate kinase PKM (Homo sapiens) (UniProt P14618) (assay: qHTS Assay for Activators of Human Muscle Pyruvate Kinase (AID 954; active = well fitted curve in the direction sought with a large enough effect, not every such curve was filed as active;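 also: 0% = uninhibited enzyme and -100% = no enzyme or full thiadiazolimine inhibition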)). Details: purified human muscle pyruvate kinase, luciferase-coupled luminescence, 1 h; series mostly up to 57.5 µM; activity change, negative = inhibition: at the top concentration.
Pyruvate kinase PKM (Homo sapiens), sequence (P14618 whole entry, looked up): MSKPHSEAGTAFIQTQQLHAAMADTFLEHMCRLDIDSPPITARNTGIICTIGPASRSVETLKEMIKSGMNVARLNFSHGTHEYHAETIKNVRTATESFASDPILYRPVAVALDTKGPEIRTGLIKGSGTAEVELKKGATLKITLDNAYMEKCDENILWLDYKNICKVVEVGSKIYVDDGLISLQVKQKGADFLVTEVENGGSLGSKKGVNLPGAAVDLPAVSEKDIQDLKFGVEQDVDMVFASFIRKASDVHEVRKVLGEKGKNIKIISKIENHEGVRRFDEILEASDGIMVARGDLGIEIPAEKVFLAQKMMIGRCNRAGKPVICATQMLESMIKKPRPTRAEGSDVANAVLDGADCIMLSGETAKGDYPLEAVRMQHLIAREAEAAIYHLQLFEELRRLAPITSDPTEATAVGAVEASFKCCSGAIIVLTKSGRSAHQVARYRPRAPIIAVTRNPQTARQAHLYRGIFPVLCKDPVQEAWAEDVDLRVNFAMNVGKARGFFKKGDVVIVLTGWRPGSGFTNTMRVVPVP
Method in brief: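 A coupled luminescent readout tracked ATP made from ADP by purified PKM2. Final conditions included 0.1 nM enzyme, PEP and ADP at 0.5 and 0.1 mM, pH 7.2 imidazole buffer with BSA, and a one-hour room-temperature reaction.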

SMILES | activity change, negative = inhibition | outcome
N[C@H](CCCP(=O)(O)O)C(=O)O | -8.68% (inactive) | –
N#C/C(=C\c1ccc(O)c(O)c1)C(=O)NCc1ccccc1 | -36.7% (inactive) | –
COC1=C(OC)C(=O)c2ccccc2C1=O | 7.14% (inactive) | –
Ic1ccc(N2CCN(Cc3c[nH]c4ncccc34)CC2)cc1 | 4.56% (inactive) | –
O=S(=O)(c1cccc2c(I)cccc12)N1CCCNCC1 | -6.71% (inactive) | –
CCCCN1CCC(n2c(=O)[nH]c3ccccc32)CC1 | -19.1% (inactive) | –
NCCCCCCCCCCN | -3.73% (inactive) | –
NCCSSCCN | -27.5% (inactive) | –
COc1cc(OC)c(/C=C2/C(=O)Nc3ccccc32)c(OC)c1 | -17.8% (inactive) | –
O=c1[nH]c2cc(Cl)c(Cl)cc2[nH]c1=O | -11.8% (inactive) | –
CN1CCc2ccccc2Cc2[nH]c3ccccc3c2CC1 | -13.9% (inactive) | –
NCCNC(=O)c1ncsc1-c1cccc(F)c1 | -4.59% (inactive) | –
Fc1ccc(C(OCCCc2cnc[nH]2)c2ccc(F)cc2)cc1 | -24.5% (inactive) | –
N=C(N)SCCc1ccc(CCSC(=N)N)cc1 | 7.9% (inactive) | –
O=C(O)CC[C@@H](C(=O)O)N1C(=O)c2ccccc2C1=O | -4.9% (inactive) | –
N#C/C(=C\c1c[nH]c2ccccc12)C(=O)c1ccc(O)c(O)c1 | -39.7% (inactive) | –

SMILES | activity change, negative = inhibition | outcome
C[N+](C)(CCCCCC[N+](C)(C)CCCN1C(=O)c2cccc3cccc(c23)C1=O)CCCN1C(=O)c2cccc3cccc(c23)C1=O | -24.4% (inactive) | –
O=c1[nH]c2ccccc2n1CCCN1CCN(C(c2ccccc2)c2ccccc2)CC1 | -33.7% (inactive) | –
Oc1ccccc1O | 17.9% (inactive) | –
CC(C)NC[C@H](O)COc1cccc2[nH]ccc12 | 5.32% (inactive) | –
O=c1[nH]c2cc(C(F)(F)F)ccc2n1-c1cc(C(F)(F)F)ccc1O | -2.44% (inactive) | –
CCCCCCCC/C=C\CCCCCCCC(=O)NCCO | -27% (inactive) | –
NCCCS(=O)(=O)O | 5.63% (inactive) | –
COC(=O)c1c(C)[nH]c(C)c1C(=O)c1ccccc1Cc1ccccc1 | -11.8% (inactive) | –
CC(C)Cc1ccc([C@H](C)C(=O)O)cc1 | -9.28% (inactive) | –
CNCC[C@H](Oc1ccc(C(F)(F)F)cc1)c1ccccc1 | – | inactive
O=C(O)c1cc([N+](=O)[O-])ccc1NCCCc1ccccc1 | -32.1% (inactive) | –
O=C1NC(O)=NC1(c1ccccc1)c1ccccc1 | 10.9% (inactive) | –
NCCCCC(=O)O | -29.1% (inactive) | –
COc1cc2c(CCNC(C)=O)c[nH]c2cc1Cl | -12.5% (inactive) | –
N[C@@H](CC(=O)O)C(=O)O | -11.5% (inactive) | –
O=c1[nH]c2cc([N+](=O)[O-])c([N+](=O)[O-])cc2[nH]c1=O | -17.3% (inactive) | –
